High-throughput results as filed in PubChem BioAssay.
GDH-TPI counter-1: GDH-TPI coupling enzyme inhibitors, primary screen, artefact control for M. tuberculosis FBA inhibitor project, biochemical, absorbance, full deck | actives 1.2% (n = 360,000) | GDH-TPI coupled enzyme counterscreen, NADH absorbance | inhibition, % at 4.8 µM; in the data active = inhibition above about 30%;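 note: 0% = DMSO wells and 100% = wells lacking the enzyme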
FBA Mtb inh: Mtb FBA enzyme inhibitors, primary screen, biochemical, fluorescence, strain H37Rv; Fructose-bisphosphate aldolase (Mycobacterium tuberculosis (strain ATCC 25618 / H37Rv)), …; purified M. tuberculosis FBA, fluorescence read-out; inhibition, % at 1 µM; actives 2.3% (n = 360,000);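 note: 0% = vehicle and 100% = reference inhibitor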
Target sequence (P9WQA3 whole entry, looked up): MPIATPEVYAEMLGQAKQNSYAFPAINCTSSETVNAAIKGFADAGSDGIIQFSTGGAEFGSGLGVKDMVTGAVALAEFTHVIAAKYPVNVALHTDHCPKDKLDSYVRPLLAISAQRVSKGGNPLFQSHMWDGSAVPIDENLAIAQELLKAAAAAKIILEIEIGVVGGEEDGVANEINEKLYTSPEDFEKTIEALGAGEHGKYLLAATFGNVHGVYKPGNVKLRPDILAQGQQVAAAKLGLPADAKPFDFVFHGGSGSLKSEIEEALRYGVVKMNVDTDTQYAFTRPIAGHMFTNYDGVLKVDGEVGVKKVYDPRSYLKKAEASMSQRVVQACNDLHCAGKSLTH
RecA intein inh: Mtb RecA intein splicing inhibitors, primary screen, biochemical, fluorescence, HTS | cell-free RecA intein splicing | inhibition, % (no concentration beside the values) | actives 0.75% (n = 290,000) | AID 2221, 2009; in the data active = inhibition above about 30%;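 note: 0% = vehicle wells and 100% = reference inhibitor control wells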
CCHFV vOTU inh: CCHFV vOTU protease inhibitors, primary screen, biochemical, Pep-AMC substrate, fluorescence | Crimean-Congo hemorrhagic fever virus L polyprotein viral ovarian tumor (vOTU) protease … | inhibition, % at 11.5 µM | actives 0.55% (n = 370,000); in the data active = inhibition above about 30%; note: 0% = vehicle wells with enzyme and 100% = no enzyme wells
Mtb FBA inh conf: M. tuberculosis aldolase blockers, biochemical, fluorescence, strain H37Rv, confirmation; purified M. tuberculosis FBA, fluorescence read-out; shares compounds with FBA Mtb inh; inhibition, % at 1 µM; actives 78% (n = 5,600);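 note: 0% = vehicle wells and 100% = reference inhibitor wells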
GDH-TPI counter-2: GDH-TPI coupling enzyme inhibitors, artefact control for M. tuberculosis FBA inhibitor project, biochemical, fluorescence, high throughput; GDH-TPI coupled enzyme counterscreen; inhibition, % at 1 µM; actives 81% (n = 5,600); AID 652141, 2013; shares compounds with FBA Mtb inh; in the data active = inhibition above about 10%
* marks the source's active call; other numbers are inactive results; · = not tested or not shown; + = active, no number. Rows were chosen to be rich in hits. Some 4.2% of all compounds tested hit in one or more screens of this group. Cut-off read from the data, not from the text of the source, unless noted: active = inhibition above about 27%; inactive = the rest.

SMILES	GDH-TPI counter-1	FBA Mtb inh	RecA intein inh	CCHFV vOTU inh	Mtb FBA inh conf	GDH-TPI counter-2
CCOc1ccc2oc(C(=O)OCC(=O)N3C(C)CCCC3C)c(C)c2c1 (centres undefined)	6	48*	·	8	91*	87*
N=C(N)n1c(N)nc2ccccc2c1=O	2	59*	-2	-20	25	11*
COc1ccccc1CC(=O)Nc1ccc2c(C)cc(=O)oc2c1	22	37*	-6	-43	101*	82*
COC(=O)c1ccc(C2C(C#N)=C(C)NC3=C2C(=O)CC(C)(C)C3)cc1 (centres undefined)	13	75*	-12	-169	82*	52*
Cc1ccc(/C=N/NC(=O)c2nnn(-c3nonc3N)c2CSc2ccc(Cl)cc2)o1	20	-2	2	15	·	·
C=CCn1c(=NC(=O)c2ccc(S(=O)(=O)N3CCc4ccccc4C3)cc2)sc2cc(S(N)(=O)=O)ccc21	26	26	7	-89	·	·
Cc1cc(C)c(N)c(C(=O)O)c1	-9	48*	-1	-31	+	+
N#CC1(C#N)C(c2ccccc2)OC23CCCCCC2C1(C#N)C(=N)O3 (centres undefined)	2	41*	-58	-36	40*	34*
CC(=O)C1=CCC(c2ccccc2)N(S(C)(=O)=O)C1 (centres undefined)	·	3	·	-7	·	·
N/C(=N\N=C\c1cccc([N+](=O)[O-])c1)c1nonc1N	12	0	2	17	·	·
COc1ccc(C2NS(=O)(=O)OCC2C)cc1 (centres undefined)	-6	1	-2	·	·	·
NS(=O)(=O)c1ccc(CCNC(=O)c2cc(-c3cccs3)nc3ccccc23)cc1	10	99*	1	-130	+	+
CC(=O)Nc1cc2nc(C)n(Cc3ccc([N+](=O)[O-])cc3)c2nc1C	7	-3	-4	-5	·	·
CCOc1cccc(Nc2cc3n(c(=O)n2)CCc2cc(OC)c(OC)cc2-3)c1	27	22	-2	-21	·	·
COC(=O)c1ccc(C(=O)OC)c(N)c1	·	·	-95	·	·	·
COC(=O)c1ccc2c(c1)c(C#Cc1ccccc1)c(-c1ccccc1)n2C	-5	40*	·	-20	-5	0
CNc1ccc(-c2cccc(C(=O)N3CCOCC3)c2)cn1	3	0	·	-4	·	·
Cc1ccc(-c2cccc(C(=O)NCc3ccccc3)n2)c2ccccc12	4	4	12	4	·	·
COc1ccc2oc(C(=O)OCC(=O)NCc3ccccc3OC)c(C)c2c1	4	18	-1	17	·	·
Cc1cc(NCCO)c2cc(O)ccc2n1	15	90*	-57	-132	105*	127*
CS(=O)(=O)c1cnc(-c2ccccc2)nc1Sc1ccc(F)cc1	8	0	1	-9	·	·
O=C(c1nc2nc(-c3ccc(Cl)cc3)cc(C(F)(F)F)n2n1)N1CCOCC1	26	33*	2	-23	121*	94*
CCOC(=O)c1ccc(-c2csc(NC(=O)CN3CCC(C)CC3)n2)cc1	-5	0	1	20	·	·
CCCCC1C(C#N)=C(C)NC2=C1C(=O)CC(C)(C)C2 (centres undefined)	12	57*	-97	-69	63*	45*
COc1cc2c(cc1[N+](=O)[O-])-c1ccc([N+](=O)[O-])cc1C2=NO	7	3	·	16	·	·
SMILES	GDH-TPI counter-1	FBA Mtb inh	RecA intein inh	CCHFV vOTU inh	Mtb FBA inh conf	GDH-TPI counter-2
CCOC(=O)C1CC(c2ccccc2)=NN1c1ccccc1 (centres undefined)	23	72*	·	-26	35*	28*
CCOc1cc2c(C#N)c(N3CCCCC3)nc(N)c2c(N)n1	7	28*	-2	-3	84*	53*
CC(=O)N1c2ccc(S(=O)(=O)N(C)C3CCCCC3)cc2CC1C (centres undefined)	7	-3	7	4	·	·
Cc1ccc(-c2nc3cc(NS(=O)(=O)c4ccc(C)cc4)ccc3o2)cc1	14	33*	-4	10	45*	28*
COCCn1cc(C(=O)N2CCC3(CC2)OCCO3)c2c3ccccc3n(C)c2c1=O	13	37*	·	-50	144*	120*
CCCCc1cc(=O)oc2cc(C)cc(OC(C)C(=O)NCC3CCC(C(=O)O)CC3)c12 (centres undefined)	7	79*	·	-9	1	-5
CC(C)N1CCCCC(NC(=O)c2ccc(Cl)cc2Cl)C1=O (centres undefined)	·	·	·	11	·	·
O=C1CSC(=S)N1N=Cc1c(F)cccc1Cl	9	0	·	1	·	·
CCCCc1cc(=O)oc2cc(OCc3nn[nH]n3)ccc12	19	35*	-3	1	6	-1
COc1ccc2c(COC(=O)[C@@H]3CCCN3S(=O)(=O)c3ccc(Cl)cc3)cc(=O)oc2c1	7	51*	·	-25	102*	76*
CC(=O)Nc1cc2nn(-c3ccccc3)nc2cc1C	19	90*	-2	-36	200*	159*
COc1ccc(-c2ccc(-c3noc(C4CCCCC4)n3)c(OC)n2)cc1	7	28*	-4	-12	+	+
O=c1oc2ccc3ccccc3c2cc1-c1nc2ccccc2o1	8	46*	-137	-111	73*	67*
CCCCN1CC[C@H]2C=CC[C@@H](C(=O)Nc3nccs3)[C@H]2C1=O	3	-4	-1	-6	·	·
CC(C)Cn1c([N+](=O)[O-])nc2c1c(=O)[nH]c(=O)n2C	2	-1	16	7	·	·
CCOc1ccc(S(=O)(=O)NCC2CCCO2)c2cccnc12 (centres undefined)	1	28*	6	-8	+	+
CC(C)NC(=O)Nc1cccc2c1O[C@H](CN(C)S(=O)(=O)c1ccccc1)[C@@H](C)CN([C@H](C)CO)C2=O	1	39*	·	3	59*	61*
O=c1c(/C=N/N2CCOCC2)c(O)n(-c2ccccc2)c(=S)n1-c1ccccc1	21	-5	-3	5	·	·
COCCN1CC(O)=C(c2nc3ccccc3c(=O)[nH]2)C1=N	20	46*	-1	3	·	+
Cc1cc(NC(=O)CCCC(=O)NCc2cccs2)no1	-8	57*	·	-26	88*	62*
c1ccc2c(N3CCOCC3)nc(N3CCOCC3)nc2c1	14	110*	3	-56	+	163*
COc1cccc(-c2c(-c3cc(OC)cc(OC)c3)n(C)c3ccc(-c4ccc5cc[nH]c5c4)cc23)c1	33*	34*	·	-4	58*	43*
O=C1Nc2ccccc2Oc2ccccc21	-1	-1	·	9	·	·
